# LDHA block = qHTS assay for inhibitors of human lactate dehydrogenase | purified LDHA, NADH/diaphorase-resazurin fluorescence; active compounds read low | activity change, % (values are at about 110 or 230 µM) | 480,000 compounds, 0.15% hits | L-lactate dehydrogenase A chain (Homo sapiens), P00338; in the data active = activity change below about -30%; inconclusive = mostly about -25% to -30%
#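 Remaining NADH was detected by diaphorase (0.133 mg/mL) converting 37 µM resazurin to fluorescent resorufin, read at 0 and 20 minutes. The preceding 5-minute room-temperature reaction used 2 nM LDHA, 0.2 mM sodium pyruvate and 0.06 mM NADH at pH 7.4.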
# miR-21 reporter = qHTS Assay for Modulators of miRNAs and/orActivators of miR-21 | HeLa miR-21 FLuc reporter, luciferase, 48 h | Potency, µM (highest dose often 38.3 µM), hits mostly activators | 340,000 tested, under 10 active;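 also: miR-21 action dims this reporter so a rising signal means less miR-21 action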
#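 HeLa cells stably expressing CMV-driven firefly luciferase with a downstream miR-21 binding sequence, endogenously expressing miR-21, were treated with titrations (up to about 40uM final) for 48 hours at 37 degree Celsius. Luciferase luminescence was read after lysis.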
# Anesthetic bind = qHTS Assay for Identification of Novel General Anesthetics; apoferritin/1-aminoanthracene competitive binding, fluorescence; AID 485281, 2010; Ferritin light chain (Equus caballus), P02791; 350,000 compounds, 0.074% hits; Potency, µM (highest dose often 77.5 µM), most hits filed as inhibitors; also: nearly all actives have a fitted effect of over 20% in size
# Target sequence (P02791 2-175 limits assumed): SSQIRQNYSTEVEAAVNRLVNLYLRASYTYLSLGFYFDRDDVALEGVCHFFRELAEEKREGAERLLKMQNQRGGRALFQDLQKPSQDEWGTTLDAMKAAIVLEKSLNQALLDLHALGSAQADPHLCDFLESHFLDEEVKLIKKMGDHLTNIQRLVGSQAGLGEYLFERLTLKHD
#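 Steps: apoferritin (10 uM) was premixed with half-saturated 1-AMA in PBS, compounds were pin-transferred, plates stood 10 min at room temperature, fluorescence was read at 380/535 nm, and curves were fitted with a Hill equation.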
# A number is an active result; - = inactive; ? = inconclusive; . = no result shown. Shown are actives, neighbours in structure and some others; about 0.2% of the full set was active somewhere. Unless noted, calls follow the shape of the dose curve; as a rule, active = well fitted curve in the direction sought with a large enough effect; inconclusive = small, poorly fitted or top-dose-only effect, or another doubt; inactive = no such curve, though single readings can be large; an effect the other way counts as inactive or inconclusive.
SMILES,LDHA block,miR-21 reporter,Anesthetic bind
COc1ccc(C(=O)NCC(=O)OCC(=O)c2ccc3c(c2)OCCO3)cc1,-,-,12.6µM
Cc1ccccc1NCc1ccccc1O,-,-,17.8µM
O=C(Cc1ccc(Br)cc1)OCC(=O)c1ccc2c(c1)OCCO2,-,-,?
COc1ccc(C2=C(O)C(=O)N(Cc3cccnc3)C2c2ccccc2F)cc1 (centres undefined),-,.,.
COc1ccc(C)cc1-n1nnc(C(=O)Nc2ccc(Br)cc2)c1C,-,.,.
Cc1ncc(-c2ccc(S(=O)(=O)Nc3ccc(C)c(F)c3)cc2)o1,-31.2,.,.
Cc1ncc(-c2ccc(C)c(S(=O)(=O)Nc3cccc(Cl)c3C)c2)o1,-,.,.
Cc1ccc(C(=O)C2OC(=O)C(C)(C)C(=O)C2(C)C)cc1 (centres undefined),-,-,6.31µM
O=C(COC(=O)C(O)c1ccccc1)NC12CC3CC(CC(C3)C1)C2 (centres undefined),-,-,11µM
COc1cc(Cl)c(C)cc1NC(=O)CSc1ncc(S(=O)(=O)c2ccc(C(C)(C)C)cc2)c(=O)[nH]1,-39,-,?
Cc1ccc2c(C)c(C(=O)Nc3nc(-c4ccc(C)s4)ns3)oc2c1,-32.6,.,.
O=C(O)COc1ccccc1-c1nc(-c2ccccc2)c(-c2ccccc2)[nH]1,-43,-,-
O=C(COC(=O)Cn1cnc2ccccc2c1=O)Nc1ccc(Cl)c(C(F)(F)F)c1,-,-,25.1µM
CN1CCN(C(=O)C2CCCN(S(=O)(=O)c3ccc(Cl)cc3)C2)CC1 (centres undefined),-33.0,-,-
Cc1[nH]c2ccc(Cl)cc2c1CCNC(=S)NC(C)(C)C,-,.,.
CSc1ccccc1N=CC1=C(O)CC(C)(C)CC1=O,-,-,-
CC(=O)Nc1cccc(Oc2ccc3nnc(-c4ccc(Br)cc4)n3n2)c1,-,.,.
CCN1CCC(NC(=O)Cc2cc(Cl)c3c(c2)OCCCO3)CC1,-,.,.
COc1ccccc1N1CCN(C2CCN(C(=O)c3cccc(F)c3)CC2)CC1,-31.9,-,-
CN(C)c1nc2ccccc2c(N)c1-c1ccccc1,-38,-,-
CC1CCN(CCOCCOc2ccc(Cl)cc2Br)CC1,-33.7,-,-
O=C(CSc1nnc(C2CC2)n1C1CC1)c1c[nH]c(C(=O)N2CCCC2)c1,-32.0,.,.
CN(C)CCCNc1oc(/C=C/c2cccs2)nc1C#N,-,.,.
CCOc1ccc2[nH]cc(S(=O)(=O)c3ccc(C)cc3)c(=O)c2c1,-,-,-
O=C1C(c2ccccc2)=S=C2c3ccccc3-c3ccccc3N12,-,.,.
SMILES,LDHA block,miR-21 reporter,Anesthetic bind
CCCn1c(=O)c2ccc(C(=O)NCC(C)C)cc2n2c(SCc3ccc(F)cc3)nnc12,-34,.,.
CCCc1ccc(-c2c(C)sc(N)c2C#N)cc1,-,-,35.5µM
CN1CCN(C(=O)C2CCCN(S(=O)(=O)c3ccc(Br)cc3)C2)CC1 (centres undefined),-,-,-
CCc1c(C)c2ccc(OCC(=O)c3ccccc3)cc2oc1=O,-,.,.
CCc1ccc(NC(=O)c2nc3ccccc3nc2N2CCCC2)cc1,-31.0,.,.
Cc1cc(NC(=O)CS(=O)CC(=O)Nc2c(C)cccc2C)ccc1-n1cnnn1 (centres undefined),-,-,-
CCCCNC(=O)CN1CCN(Cc2ccc3cc(OC)ccc3c2)CC1,-33,-,-
Nc1c(C(=O)Nc2ccc(Cl)c(Cl)c2)sc2nc(-c3cccnc3)ccc12,.,-,-
CC(C)(C)c1n[nH]c(=S)n(/N=C/c2cccs2)c1=O,-,-,-
Cc1ccc(CNC(=O)Cc2ccsc2)cc1,-,.,.
CCn1nc(C(=O)Nc2cc(S(=O)(=O)N(C)C)ccc2C)c2ccccc2c1=O,-,.,.
CCc1ccc(NS(=O)(=O)c2ccc(C)c(C(=O)N3CCOCC3)c2)cc1,-44.1,-,-
CCCNC(=O)COc1ccccc1NC(C)=O,-,.,.
CSc1ccccc1NC(=O)CSc1cc(C)c2ccccc2n1,-,.,.
O=C(CCc1ncc(-c2ccccc2)o1)NCc1ccc(C(=O)N2CCCC2)cc1,-,.,.
CCOc1cccc2cc(-c3nc(-c4ccccc4F)no3)c(=O)oc12,-34.5,.,.
Cc1ccc(C(=O)NNC(=O)c2ccc(S(=O)(=O)N3CCCCC3)cc2)cc1,-31.9,.,.
O=C(CSc1nc(-c2ccccc2)cs1)Nc1ccc(OC(F)F)cc1,-,.,.
CCCn1c(=O)c2ccc(C(=O)NC(C)CC)cc2n2c(SCc3ccccc3)nnc12 (centres undefined),-,.,.
Cc1ccc(Cc2cc(C)ncc2C)c(C)c1,-,.,.
CC(OC(=O)c1ccc(C(N)=O)cc1)C(=O)NC(C)c1ccccc1 (centres undefined),-,.,.
CCc1ccc(NC(=O)c2nc3ccccc3nc2N2CCN(C)CC2)cc1,-,.,.
CCc1ccc(-c2c(C)sc(N)c2C#N)cc1,-,.,.
O=C(CN1C(=O)S/C(=C\c2cccc(Cl)c2)C1=O)Nc1ccc2oc(=O)ccc2c1,-,.,.
CC(NC(=O)CCCNC(=O)C1CC1)c1ccc(C#N)cc1 (centres undefined),-,.,.
SMILES,LDHA block,miR-21 reporter,Anesthetic bind
CCOc1ccc(S(=O)(=O)N(CC(=O)Nc2cccc(C)c2)c2ccccc2)cc1,-34.4,.,.
CCCCc1c(O)c2ccccc2n(CCCC)c1=O,-,-,-
CC1C(=O)CCN(CCCO)C1C (centres undefined),-,.,.
O=C(CSc1ncc(S(=O)(=O)c2ccc(Cl)cc2)c(=O)[nH]1)Nc1cccc(C(F)(F)F)c1,-,-,-
CCc1ccc(NC(=S)Nc2ccc(C)c(S(=O)(=O)N(CC)CC)c2)cc1,-,.,.
Cc1cnc(NC(=O)[C@H](C)N2C(=O)C3CCCCC3C2=O)s1 (some centres undefined),-,-,-
CCc1n[nH]c(=S)n1/N=C/c1ccc(NC(C)=O)cc1,-,-,-
O=C(Cn1c(SCC(=O)Nc2ccc(F)cc2)nc2ccccc21)NCc1ccc(F)cc1,-,-,-
C1=CC2CC1CC2CN1CCN(Cc2ccccc2)CC1 (centres undefined),-32,-,-
CCCS(=O)(=O)N1CCN(CC2CC=CCC2)CC1 (centres undefined),-30.9,-,-
Fc1ccc(CNc2ccc(F)c(Cl)c2)cc1F,-,.,.
CC1(C)C(=O)OC(C(=O)c2ccccc2)C2(CCCCC2)C1=O (centres undefined),-,-,-
CC(NC1CCCc2ccccc21)C(=O)c1c[nH]c2ccccc12 (centres undefined),-,.,.
O=C(Cc1ccc(Br)cc1)N1CCN(c2cccc(Cl)c2)CC1,-,.,.
O=C1CC(=O)N(Cc2ccco2)C(=S)N1,-36.2,-,-
CN(C)c1nc(N2CCOCC2)nc(N(c2ccccc2)c2ccccc2)n1,-,-,-
CCOc1ccc2nc(S(=O)(=O)NC(=O)C3(C)CCN3C(=O)c3c(C)noc3C)sc2c1 (centres undefined),-,.,.
Cc1ccc(/C=C/C(=O)O)c(Br)c1,-,.,.
COc1ccccc1N1CCN(C2CCN(C(=O)c3ccc(F)cc3)CC2)CC1,-,-,-
CCc1ccc(-c2noc(CSc3nc4cc5c(cc4c(=O)n3Cc3ccco3)OCO5)n2)cc1,-,.,.
